RGS7-Gao reg – RGS7-Galphao binding modulators, primary screen, biochemical, multiplexed bead flow cytometry | actives lie on both sides | Guanine nucleotide-binding protein G(o) subunit alpha (Homo sapiens), P09471 | AID 1439, 2008 | 220,000 compounds, 0.35% hits | binding response (% of control), % at 10 µM; in the data active = binding response below about 49% or above about 150%; inconclusive = no clear call, values can overlap the other calls; inactive = in between;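 note: fluorescent Galphao held in activated GDP-AlF4 state binding bead-coupled RGS7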
Target sequence (P09471 whole entry, looked up): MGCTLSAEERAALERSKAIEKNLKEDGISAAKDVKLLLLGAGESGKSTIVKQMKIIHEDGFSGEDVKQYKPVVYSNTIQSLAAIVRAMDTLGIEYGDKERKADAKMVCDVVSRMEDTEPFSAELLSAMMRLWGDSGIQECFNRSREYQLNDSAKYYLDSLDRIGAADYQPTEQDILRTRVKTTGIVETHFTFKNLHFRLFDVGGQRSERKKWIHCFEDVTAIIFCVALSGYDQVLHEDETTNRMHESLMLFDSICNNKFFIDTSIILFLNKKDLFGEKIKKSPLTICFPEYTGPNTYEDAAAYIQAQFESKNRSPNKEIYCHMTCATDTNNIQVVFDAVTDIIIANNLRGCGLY
RGS16-Gao – modulators of RGS16 binding to Galphao, primary screen, biochemical, human proteins, multiplexed bead flow cytometry. 220,000 compounds, 0.38% hits. AID 1441, 2008. bead-based flow cytometry RGS16-Galphao binding, fluorescence; actives lie on both sides. binding response (% of control), % at 10 µM. Regulator of G-protein signaling 16 (Homo sapiens) + Guanine nucleotide-binding protein …;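 note: Galphao activated by GDP with aluminum fluoride before binding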
RGS8-Gao – RGS8-Galphao binding modulators, primary screen, biochemical, multiplexed bead flow cytometry. Guanine nucleotide-binding protein G(o) subunit alpha (Homo sapiens), P09471. actives lie on both sides. response (percent of control binding), % at 10 µM. 220,000 compounds, 0.34% hits. AID 1423, 2008; in the data active = response below about 60% or above about 140%; inactive = in between;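 note: Galphao activated as the GDP aluminium fluoride complex binding bead-coupled RGS8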
RGS4-Gao reg – modulators of RGS4 binding to Galphao, primary screen, biochemical, multiplexed bead flow cytometry; Guanine nucleotide-binding protein G(o) subunit alpha (Homo sapiens), P09471; actives lie on both sides; binding response (% of control), % at 10 µM; 220,000 compounds, 0.33% hits; AID 1415, 2008; in the data active = binding response below about 49% or above about 150%; inactive = in between;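 note: fluorescent Galphao activated with aluminum fluoride binding bead-coupled RGS4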
RGS-Gao – modulators of RGS–Galpha-o binding, primary screen, biochemical, multiplexed beads, flow cytometry, RGS4/7/8/16/19; shares compounds with RGS16-Gao; multiplexed bead flow cytometry; RGS4–Galpha-o binding response, % at 10 µM; 1,600 compounds, 99% hits; AID 1504, 2009;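 note: fluorescently labeled Galpha-o bound to GDP with aluminium fluoride binding biotinylated RGS beads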
Biotin-avidin – disruption of biotin probe capture by avidin, counter-screen for RGS protein interaction modulators, biochemical, flow cytometry, bead-based; shares compounds with RGS16-Gao; streptavidin beads, fluorescein-biotin binding; inhibition, % at 10 µM; 1,700 tested, under 10 active; AID 1783, 2009;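 active = inhibition above 50%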;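 note: median green fluorescence of gated singlet beads compared with DMSO control wells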
RGS8-Gao confirm – RGS8-Galphao binding modulators, confirmation, biochemical, multiplexed bead flow cytometry, single concentration | binding response (% of control), % at 10 µM | shares compounds with RGS16-Gao | 1,700 compounds, 3% hits | bead-based flow cytometry RGS8-Galphao binding, fluorescence; actives lie on both sides; in the data active = binding response below about 72% or above about 130%; inactive = in between;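 note: Galphao activated as GDP AlF4 complex before binding bead RGS8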
RGS7-Gao single – RGS7-Galphao binding modulators, confirmation, biochemical, multiplexed bead flow cytometry, single concentration. shares compounds with RGS16-Gao. bead-based flow cytometry RGS7-Galphao binding; actives lie on both sides. response (percent of control binding), % at 10 µM. 1,700 compounds, 7.8% hits; in the data active = response below about 75% or above about 130%; inactive = in between;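 note: fluorescent Galphao activated with GDP and aluminum fluoride binding bead-coupled RGS7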
RGS16-Gao conf – modulators of RGS16-Galphao protein binding, confirmation, biochemical, single concentration, multiplexed bead flow cytometry; shares compounds with RGS16-Gao; bead-based flow cytometry; actives lie on both sides; response (% of control binding), % at 10 µM; 1,700 compounds, 4% hits; AID 1838, 2009; in the data active = response below about 74% or above about 130%; inactive = in between;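 note: Galphao activated as the GDP aluminium fluoride complex binding bead-coupled RGS16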
RGS4-Gao single – modulators of RGS4-Galphao protein binding, confirmation, biochemical, single concentration, multiplexed bead flow cytometry; actives lie on both sides; binding response (% of control), % at 10 µM; shares compounds with RGS16-Gao; 1,700 compounds, 4% hits; in the data active = binding response below about 74% or above about 130%; inactive = in between
RGS19-Gao single – regulators of RGS19-Galphao binding, confirmation, biochemical, single point, multiplexed bead flow cytometry | shares compounds with RGS16-Gao | bead-based flow cytometry RGS19-Galphao binding; actives lie on both sides | response (percent of control binding), % at 10 µM | 1,700 compounds, 5% hits; in the data active = response below about 50% or above about 160%; inactive = in between
Target sequence (P09471 whole entry, looked up): as above
Target sequence (P49795 whole entry, looked up): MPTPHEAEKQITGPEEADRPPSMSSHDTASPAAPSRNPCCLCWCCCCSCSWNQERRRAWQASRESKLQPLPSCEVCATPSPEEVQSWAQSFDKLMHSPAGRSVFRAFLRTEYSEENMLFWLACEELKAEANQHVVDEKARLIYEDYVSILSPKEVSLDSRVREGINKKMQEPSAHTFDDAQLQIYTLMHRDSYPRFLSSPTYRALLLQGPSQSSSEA
A number is an active result; [ ] = remark or other dose. Most compounds without a hit are left out; they make up all but 0.78% or so of the library. Unless noted, the rule behind the calls is not given here.

What do the screens show for `Brc1ccc(Sc2cnc3ccccc3n2)cc1`?
RGS7-Gao reg: inactive; RGS16-Gao: inactive; RGS8-Gao: inactive; RGS4-Gao reg: inactive

What do the screens show for `COc1ccc(NC(=O)Nc2ncccc2C)cc1`?
RGS7-Gao reg: inactive; RGS16-Gao: inactive; RGS8-Gao: inactive; RGS4-Gao reg: inactive

What do the screens show for `CCc1c(O)c(/C(C)=N\O)c(=O)n(-c2ccccc2)c1-c1ccccc1`?
RGS7-Gao reg: inactive; RGS16-Gao: 271.4[activator]; RGS8-Gao: inactive; RGS4-Gao reg: inactive; RGS-Gao: 110.6; Biotin-avidin: inactive; RGS8-Gao confirm: inactive; RGS7-Gao single: inactive; RGS16-Gao conf: inactive; RGS4-Gao single: inactive; RGS19-Gao single: inactive

Results for C=CCSC1=NC(N)=C(C#N)C2(CCCCC2)C1C(N)=O (stereo not drawn) ?
RGS7-Gao reg: inactive; RGS16-Gao: inactive; RGS8-Gao: inactive; RGS4-Gao reg: inactive

Results for O=C(NNC(=S)NCC1CCCO1)c1ccc(S(=O)(=O)N2CCOCC2)cc1 (stereo not drawn) ?
RGS7-Gao reg: inactive; RGS16-Gao: inactive; RGS8-Gao: inactive; RGS4-Gao reg: inactive

How did NC(=O)c1ccc(NC(=O)CN2CCN(c3ccc(Cl)cc3)CC2)cc1 do in these assays?
RGS7-Gao reg: 34; RGS16-Gao: inactive; RGS8-Gao: 36; RGS4-Gao reg: 38; Biotin-avidin: inactive; RGS8-Gao confirm: inactive; RGS7-Gao single: inactive; RGS16-Gao conf: inactive; RGS4-Gao single: inactive; RGS19-Gao single: inactive

Results for C=CCn1c(-c2cccnc2)n[nH]c1=S ?
RGS7-Gao reg: inactive; RGS16-Gao: inactive; RGS8-Gao: inactive; RGS4-Gao reg: inactive

How did O=c1[nH]c(CN2CCN(S(=O)(=O)/C=C/c3ccccc3)CC2)nc2ccccc12 do in these assays?
RGS7-Gao reg: inconclusive; RGS16-Gao: inactive; RGS8-Gao: inactive; RGS4-Gao reg: inactive

Results for CC(C)CCNC(=O)NC(=O)COC(=O)C1=COCCO1 ?
RGS7-Gao reg: 17; RGS16-Gao: 9.2; RGS8-Gao: 13; RGS4-Gao reg: 21; Biotin-avidin: inactive; RGS8-Gao confirm: inactive; RGS7-Gao single: inactive; RGS16-Gao conf: inactive; RGS4-Gao single: inactive; RGS19-Gao single: inactive

Results for CC(C)(C)NC(=O)COC(=O)c1ccc(Cl)nc1 ?
Biotin-avidin: inactive; RGS8-Gao confirm: inactive; RGS7-Gao single: 64; RGS16-Gao conf: inactive; RGS4-Gao single: inactive; RGS19-Gao single: 45

How did CC(=O)Nc1cccc(-c2nnc(-c3ccccc3)o2)c1 do in these assays?
RGS7-Gao reg: inactive; RGS16-Gao: inactive; RGS8-Gao: inactive; RGS4-Gao reg: inactive

How did NC(=O)C1CCCN(C(=O)c2ccc(Cl)cc2)C1 (stereo not drawn) do in these assays?
RGS7-Gao reg: inactive; RGS16-Gao: inactive; RGS8-Gao: inactive; RGS4-Gao reg: inactive

How did COCCNC(=O)c1cc(Sc2nnc(C)s2)nc2ccccc12 do in these assays?
RGS7-Gao reg: inconclusive; RGS16-Gao: inactive; RGS8-Gao: 60; RGS4-Gao reg: 36; Biotin-avidin: inactive; RGS8-Gao confirm: inactive; RGS7-Gao single: inactive; RGS16-Gao conf: inactive; RGS4-Gao single: inactive; RGS19-Gao single: inactive

Results for Cc1ccc(OCC(=O)N/N=C/C=C/c2ccco2)cc1C ?
RGS7-Gao reg: inactive; RGS16-Gao: 3.6; RGS8-Gao: 59.8; RGS4-Gao reg: inactive; RGS-Gao: 67.3; Biotin-avidin: inactive; RGS8-Gao confirm: inactive; RGS7-Gao single: inactive; RGS16-Gao conf: inactive; RGS4-Gao single: inactive; RGS19-Gao single: inactive

From PubChem
